# Inconclusive results are not listed. A call without a number means that no potency is given here. The source made the active and inactive calls. The call rests on the fitted dose curve; in most records, active means well fitted curve in the direction sought with a large enough effect; inconclusive means small, poorly fitted or top-dose-only effect, or another doubt; inactive means no such curve, though single readings can be large; an effect the other way counts as inactive or inconclusive.
# Assays:
# [1] = NCATS anti-infectives library activity on HEK293 viability as a counter-qHTS vs the C. elegans viability qHTS (AID 1745854);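 further: HEK293 cells exposed to compounds for 24 hr before the viability read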
# Method in brief: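 Counter-screen for cytotoxicity: HEK293, 24 hr, 37C, compounds up to 41.7 uM final (a dilution series, 1:5). Readout CellTiter-Glo luminescence, 10 min RT. Digitonin control, 83.3 uM final.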
# [2] = molecular target: Glutathione peroxidase 1 (Homo sapiens) (UniProt P07203); test: Primary qHTS Assay for Inhibitors of Recombinant Selenoprotein Glutathione Peroxidase 1 (GPX1) (AID 1845191); further: nearly all actives have a fitted effect of over 65% in size
# Glutathione peroxidase 1 (Homo sapiens), sequence (P07203 whole entry, looked up): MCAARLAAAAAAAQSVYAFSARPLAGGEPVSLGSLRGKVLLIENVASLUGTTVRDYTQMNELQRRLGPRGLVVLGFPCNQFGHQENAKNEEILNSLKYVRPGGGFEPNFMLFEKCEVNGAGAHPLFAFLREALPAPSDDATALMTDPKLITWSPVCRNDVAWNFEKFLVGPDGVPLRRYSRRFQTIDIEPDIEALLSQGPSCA
# Method in brief: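 GPX1 10 nM, GR 100 nM, GSH 1 mM, NADPH 0.5 mM, CHP 0.5 mM (final). 30-min cpd preincubation, RT. Ex340/Em450 read t=0, t=15 min.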
# [3] = molecular target: Phospholipid hydroperoxide glutathione peroxidase GPX4 (Homo sapiens) (UniProt P36969); test: Primary qHTS Assay for Inhibitors of Recombinant Selenoprotein Glutathione Peroxidase 4 (GPX4) (AID 1845192); further: nearly all actives have a fitted effect of over 65% in size
# Phospholipid hydroperoxide glutathione peroxidase GPX4 (Homo sapiens), sequence (P36969 whole entry, looked up): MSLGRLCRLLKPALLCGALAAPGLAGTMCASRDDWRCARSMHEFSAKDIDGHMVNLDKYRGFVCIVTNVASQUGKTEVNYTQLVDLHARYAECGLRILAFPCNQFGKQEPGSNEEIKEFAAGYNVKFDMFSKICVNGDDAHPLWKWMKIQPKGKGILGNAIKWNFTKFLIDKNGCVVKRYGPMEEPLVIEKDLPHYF
# Method in brief: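 qHTS, GR-coupled: GPX4 200 nM + cpd 30 min RT → GSH 1 mM, NADPH 0.5 mM, GR 100 nM → CHP 0.5 mM start; fluor 340/450 at t0 and t15 min; no-enzyme wells as control.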
# [4] = Quantitative High-Throughput drug screen in 47 multiple myeloma cell lines against the NCATS MIPE library collection: EJM_DSMZ cell viability assay (AID 1918926; further: nearly all actives have a fitted effect of over 30% in size; further: potency means the concentration at half of the fitted maximal effect)
# Method in brief: (§1)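 Steps: seed 500 cells per well; pin-transfer MIPE 4.0 library; incubate 48 h at 37C, 5% CO2, humidified; add CellTiter-Glo, 5 min room temperature; read luminescence.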
# [5] = Quantitative High-Throughput drug screen in 47 multiple myeloma cell lines against the NCATS MIPE library collection: AMO1_DSMZ cell viability assay (AID 1918927; further: nearly all actives have a fitted effect of over 30% in size; further: potency means the concentration at half of the fitted maximal effect)
# Method in brief: as §1
# [6] = molecular target: Metallo-beta-lactamase type 2 (Klebsiella pneumoniae) (UniProt C7C422); test: qHTS to identify inhibitors of the New Delhi Metallo-beta-lactamase (NDM): assay validation screen against the NCATS LOPAC Collection (AID 1794843);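 further: nitrocefin turnover by NDM-1 measured as 485 nm absorbance at plateau; series mostly up to about 38 µM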
# Metallo-beta-lactamase type 2 (Klebsiella pneumoniae), sequence (C7C422 whole entry, looked up): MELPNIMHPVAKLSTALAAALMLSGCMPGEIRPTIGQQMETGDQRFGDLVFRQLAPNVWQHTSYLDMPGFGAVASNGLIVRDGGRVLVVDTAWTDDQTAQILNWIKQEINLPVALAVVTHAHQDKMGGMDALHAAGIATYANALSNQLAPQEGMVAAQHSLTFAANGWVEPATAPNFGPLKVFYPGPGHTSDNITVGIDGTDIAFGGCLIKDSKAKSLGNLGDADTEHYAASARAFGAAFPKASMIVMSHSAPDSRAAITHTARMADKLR
# Method in brief: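 Nitrocefin hydrolysis (50 uM substrate stock) by NDM-1, 2 nM final, was followed by 485 nm absorbance after compound preincubation; buffer was 50 mM HEPES pH 7.0, 1 uM ZnSO4, 0.01% Tween20.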
# [7] = Quantitative High-Throughput drug screen in 47 multiple myeloma cell lines against the NCATS MIPE library collection: Delta47_JCRB cell viability assay (AID 1918925; further: nearly all actives have a fitted effect of over 45% in size; further: potency means the concentration at half of the fitted maximal effect)
# Method in brief: as §1
# [8] = Quantitative High-Throughput drug screen in 47 multiple myeloma cell lines against the NCATS MIPE library collection: FR4_PLB cell viability assay (AID 1918924; further: nearly all actives have a fitted effect of over 35% in size; further: potency means the concentration at half of the fitted maximal effect)
# Method in brief: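 qHTS of the MIPE 4.0 collection: 500 myeloma cells/well, 48 h drug exposure at 37C in 5% CO2, then CellTiter-Glo for 5 min at room temperature before luminescence reading.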
# [9] = molecular target: Luciferin 4-monooxygenase (Photinus pyralis) (UniProt P08659); test: Primary firefly luciferase (FLuc) qHTS assay for identification of artifact compounds. (AID 1845220); settings: outcome: dose series up to 54.1 µM; further: nearly all actives have a fitted effect of over 60% in size
# Method in brief: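 In this counter-screen for luciferase artifacts, test compounds met substrate (10 uM each luciferin and ATP) before 10 nM enzyme started the reaction. Light output was measured 5 min later.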
# [10] = Primary fluorescence-based thiol-reactive (MSTI) qHTS assay for identification of artifact compounds. (AID 1845221);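 further: series mostly up to about 54 µM; thiol-reactive compounds lower the probe fluorescence signal; nearly all actives have a fitted effect of over 65% in size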
# Method in brief: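 qHTS titration of compound; 4 uM MSTI, PBS pH 7.4, 2% DMSO; 1 h RT, dark; fluorescence 525/598 nm; normalized to Acetyl-MSTI and MSTI; 4-parameter Hill fit.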
# [11] = system: Nanoluciferase (engineered Oplophorus gracilirostris luciferase); test: Primary Nanoluciferase (NLuc) qHTS assay for identification of artifact compounds. (AID 1845222);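 further: NLuc secreted into diluted conditioned medium of S16 cells; series mostly up to about 54 µM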
# Method in brief: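 Using secreted nanoluciferase in S16 culture medium (0.22 um filtered, 1:55 dilution), compounds were preincubated 15 min at RT. Signal was generated with Nano-Glo reagent (1:100) over 5 min.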
# [12] = Primary redox qHTS assay for identification of artifact compounds. (AID 1845223)
# Method in brief: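 Redox-cycling detection via DTT (250 uM final) oxidation coupled to Amplex Red (25 uM)/HRP (250 mU/mL) in HBSS. 15 min preincubation plus 30 min after DTT, room temperature. Ex/Em 525/598 nm; 4-parameter Hill fit against DMSO and 10 uM DA3003.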
structure (smiles),measurement,setting,value
COc1ccccc1OCC(O)CN1CCN(CC(=O)Nc2c(C)cccc2C)CC1 (stereo not drawn),Potency,[1],inactive
same,Potency,[2],inactive
same,Potency,[3],inactive
same,Potency,[4],inactive
same,Potency,[5],inactive
CCC1(C)CC(=O)NC1=O (stereo not drawn),outcome,[6],inactive
same,Potency,[2],inactive
same,Potency,[3],inactive
same,Potency,[7],inactive
same,Potency,[4],inactive
same,Potency,[5],inactive
COc1ccccc1N1CCN(CC(O)COc2cccc3ccccc23)CC1 (stereo not drawn),outcome,[6],inactive
same,Potency,[2],inactive
same,Potency,[3],inactive
same,Potency,[7],inactive
same,Potency,[4],inactive
same,Potency,[5],inactive
COc1nc(C)nc(Cl)c1NC1=NCCN1,outcome,[6],inactive
same,Potency,[2],inactive
same,Potency,[3],inactive
same,Potency,[8],inactive
same,Potency,[5],inactive
NC(CO)C(=O)NNCc1ccc(O)c(O)c1O (stereo not drawn),outcome,[6],inactive
same,Potency,[2],inactive
same,Potency,[3],inactive
same,Potency,[7],inactive
same,Potency,[5],inactive
CN1CCN(C2=Nc3cc(Cl)ccc3Nc3ccccc32)CC1,outcome,[6],inactive
same,Potency,[2],inactive
same,Potency,[3],inactive
same,Potency,[8],inactive
same,Potency,[4],inactive
CNCCCC12CCC(c3ccccc31)c1ccccc12,outcome,[6],inactive
same,Potency,[2],inactive
same,Potency,[3],inactive
same,outcome,[9],inactive
same,outcome,[10],inactive
same,outcome,[11],inactive
same,outcome,[12],inactive
same,Potency,[5],23.5 µM (active)
CN1CCC(=C2c3ccccc3CC(=O)c3sccc32)CC1,outcome,[6],inactive
same,Potency,[2],inactive
same,Potency,[3],inactive
same,Potency,[7],8.33 µM (active)
same,Potency,[4],20.9 µM (active)
same,Potency,[5],16.6 µM (active)
Fc1ccc([C@@H]2CCNC[C@H]2COc2ccc3c(c2)OCO3)cc1,outcome,[6],inactive
same,Potency,[2],inactive
same,Potency,[3],inactive
same,Potency,[4],inactive
Cc1cc(C(C)(C)C)c(O)c(C)c1CC1=NCCN1,outcome,[6],inactive
same,Potency,[2],inactive
same,Potency,[3],inactive
same,outcome,[9],inactive
same,outcome,[11],inactive
same,outcome,[12],inactive
same,Potency,[8],inactive
same,Potency,[4],inactive
same,Potency,[5],inactive
Nc1c2c(nc3ccccc13)CCCC2,outcome,[6],inactive
same,Potency,[2],inactive
same,Potency,[3],inactive
same,Potency,[8],inactive
same,Potency,[4],inactive
CN1C(C(=O)Nc2ccccn2)=C(O)c2ccccc2S1(=O)=O,outcome,[6],inactive
same,Potency,[2],inactive
same,Potency,[3],inactive
same,Potency,[4],inactive
Nc1nnc(-c2cccc(Cl)c2Cl)c(N)n1,outcome,[6],inactive
same,Potency,[2],inactive
same,Potency,[3],inactive
same,Potency,[4],inactive
CCN1CCCC1CNC(=O)c1cc(S(=O)(=O)CC)c(N)cc1OC (stereo not drawn),outcome,[6],inactive
same,Potency,[2],inactive
same,Potency,[3],inactive
same,Potency,[7],inactive
same,Potency,[4],inactive
same,Potency,[5],0.0743 µM (active)
CC[C@@]1(O)C(=O)OCc2c1cc1n(c2=O)Cc2cc3c(CN(C)C)c(O)ccc3nc2-1,outcome,[6],inactive
same,Potency,[2],inactive
same,Potency,[3],inactive
same,outcome,[9],inactive
same,outcome,[10],inactive
same,outcome,[11],inactive
same,outcome,[12],inactive
same,Potency,[4],0.935 µM (active)
same,Potency,[5],0.264 µM (active)
CN(CCOc1ccc(NS(C)(=O)=O)cc1)CCc1ccc(NS(C)(=O)=O)cc1,outcome,[6],inactive
same,Potency,[2],inactive
same,Potency,[3],inactive
same,Potency,[7],inactive
same,Potency,[4],inactive
same,Potency,[5],inactive
CC(C(=O)O)c1cccc(C(=O)c2ccccc2)c1 (stereo not drawn),outcome,[6],inactive
same,Potency,[2],inactive
same,Potency,[3],inactive
same,Potency,[8],inactive
same,Potency,[5],inactive
CCCCc1oc2ccccc2c1C(=O)c1cc(I)c(OCCN(CC)CC)c(I)c1,outcome,[6],inactive
same,Potency,[2],inactive
same,Potency,[3],inactive
same,Potency,[8],26.4 µM (active)
same,Potency,[5],8.33 µM (active)
